This is a sample that favours compounds with a hit; in the whole collection about 1.8% have one here.
NadD inh: blocks S. aureus nicotinate mononucleotide adenylyltransferase; purified NadD enzyme, colorimetric absorbance read-out; inhibition, % at 20 µM; hit rate 0.78% among 360,000; in the data active means inhibition above about 26%
p-CIP stab down: lowers stability of the mouse p/CIP coactivator protein; Q05BA5; F442A p/CIP-EGFP cells, EGFP fluorescence, 16 h; decrease of EGFP signal, % at 10 µM; hit rate 0.01% among 290,000; AID 1984;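 active means EGFP signal decrease of at least 30% at 10 µM or well 3 SD below plate mean, unless failing retest; inactive means the rest, including hits failing retest or dose response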
PHOSPHO1 block: blocks human PHOSPHO1 phosphatase activity. inhibition, % at 13.3 µM. recombinant PHOSPHO1, absorbance phosphatase assay. hit rate 1.1% among 290,000. AID 1565; in the data active means inhibition above about 60%
Target sequence (Q8TCT1 whole entry, looked up): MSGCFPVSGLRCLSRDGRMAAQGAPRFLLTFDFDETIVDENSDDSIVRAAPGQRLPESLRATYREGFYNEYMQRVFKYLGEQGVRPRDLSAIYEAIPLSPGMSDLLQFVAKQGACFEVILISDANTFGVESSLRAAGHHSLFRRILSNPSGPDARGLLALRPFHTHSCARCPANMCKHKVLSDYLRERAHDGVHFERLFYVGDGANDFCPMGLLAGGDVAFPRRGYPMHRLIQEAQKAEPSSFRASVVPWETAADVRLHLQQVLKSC
UBC9 SUMO inh: blocks human SUMOylation mediated by UBC9; HTRF SUMOylation assay, SAE1/SAE2 + UBC9, in vitro; inhibition, % at 35 µM; hit rate 0.36% among 290,000; AID 2006; in the data active means inhibition above about 50%, passing the limit was not always enough
Target sequence (P63279 whole entry, looked up): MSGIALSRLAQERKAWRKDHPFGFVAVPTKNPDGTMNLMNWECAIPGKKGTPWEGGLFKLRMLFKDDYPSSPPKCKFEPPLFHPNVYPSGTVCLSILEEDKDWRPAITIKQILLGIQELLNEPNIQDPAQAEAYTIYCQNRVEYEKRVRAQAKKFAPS
NadD inh conf: confirmation of Staphylococcus aureus NadD inhibitors | purified S. aureus NadD, colorimetric enzyme assay | inhibition, % at 20 µM | hit rate 13% among 2,000 | shares compounds with NadD inh | AID 624309; in the data active means inhibition mostly above about 42%, no sharp cut-off; inactive means mostly below about 42%
Numbers without * were called inactive; · = no result given; ! = a repeat was not active.

SMILES | NadD inh | p-CIP stab down | PHOSPHO1 block | UBC9 SUMO inh | NadD inh conf
COc1ccc(S(=O)(=O)N2CCC[C@H]2C(=O)N2CCC[C@H]2C(=O)N(C)Cc2ccccc2)cc1C | 4 | · | · | · | ·
Cc1ccc(-c2nc(NC(=O)CSc3nnnn3-c3ccccc3)ns2)cc1 | -5 | -1 | 21 | -3 | ·
COc1cc2c(cc1OC)C1(Nc3c-2c(Cc2ccccc2)nn3-c2ccccc2)C(=O)Nc2ccccc21 (centres undefined) | 45* | -12 | -18 | 15 | 41
COc1cc2oc(=O)cc(CN3CCN(c4ccccc4F)CC3)c2cc1Cl | 39* | · | · | · | 22
CCN(Cc1ccc(Br)s1)C(=O)CSc1nnc(C2CC2)n1C1CC1 | 0 | · | · | · | ·
Nc1c(Cl)cc(-c2csc(N3CCCC3c3nc4cc(Cl)c(Cl)cc4n3CCCO)n2)cc1Cl (centres undefined) | 14 | · | · | · | ·
C#CCN(C[C@H]1[C@H](OC(=O)NCc2ccccc2)[C@H](OC(=O)NCc2ccccc2)C[C@H]2C(=O)N(c3ccccc3)C(=O)[C@@H]12)S(=O)(=O)c1ccc(C)cc1 | 35* | · | · | · | 48*
Cc1ccc(Cn2c(/C=C/c3ccco3)nc3ccccc32)cc1 | 32* | -14 | -2 | 28 | 41
COc1ccc(Br)cc1/C=N/NC(=O)c1nc(-c2ccccc2)n2c1CCCCC2 | 39* | -9 | -9 | 17 | 13
COc1ccc([C@@H]2CC(=O)[C@@H]3CN(S(=O)(=O)c4ccc(C)cc4)[C@H](c4cccc(Cl)c4)C[C@@H]3N2S(=O)(=O)c2ccccc2)cc1 | 14 | · | · | · | ·
COc1ccc(-c2nc(NC(=O)C3=NN(c4cccc(C)c4)C(=O)CC3)sc2C)cc1 | 31* | -7 | 9 | 14 | 2
CCOc1ccc2ccccc2c1C1NC(=O)N(C)C(C)=C1C(=O)OCCOC (centres undefined) | -2 | -5 | 20 | 8 | ·
COc1ccc(NC(=O)c2cc(C)nc3ccccc23)cc1S(=O)(=O)N1CCOCC1 | -2 | · | · | · | ·
Cc1ccc(S(=O)(=O)/N=C(/NC(=S)Nc2ccccc2)c2ccccc2)cc1 | -5 | -6 | 12 | 3 | ·
CN1C(=O)CC2(C)C1=CCc1scnc12 (centres undefined) | 1 | · | · | · | ·
COc1cccc(NC(=O)CSc2nccn2-c2cccc(OC)c2)c1 | 3 | -1 | 43 | 24 | ·
Cc1ccc(NC(=O)CNC(=O)CC23CC4CC(CC(C4)C2)C3)c(O)c1 | -5 | · | · | · | ·
Cc1ccccc1CSCC1Nc2ccc(C(=O)NCCc3ccccc3)cc2NC1=O (centres undefined) | 45* | · | · | · | 74*
O=c1c(/C=N/Nc2ccccc2)c(Sc2nnnn2-c2ccccc2)nc2ccccn12 | 31* | -39 | 93* | 8 | 6
COc1cccc(NC(=S)NNC(=O)Cn2nc([N+](=O)[O-])cc2C)c1 | -1 | -8 | 30 | -17 | ·
O=[N+]([O-])c1ccc(C=NNC(=S)NN=Cc2ccc([N+](=O)[O-])cc2)cc1 | 35* | · | · | · | 5
Cc1nn(CCc2nn[nH]n2)c2nc(C(F)(F)F)cc(C(F)(F)F)c12 | -5 | -2 | -2 | 25 | ·
C=CCn1c(=NC(=O)c2cc(-c3cccs3)nc3ccccc23)sc2cc(S(N)(=O)=O)ccc21 | 51* | -13 | -2 | -24 | 59*
N#Cc1c(SCc2c(Cl)cccc2Cl)nc(N)[nH]c1=S | 30* | · | · | · | 47*
O=C(Nc1nc(=S)ss1)c1ccc(Cl)cc1Cl | -2 | -4 | 34 | -4 | ·
SMILES | NadD inh | p-CIP stab down | PHOSPHO1 block | UBC9 SUMO inh | NadD inh conf
C[C@@H]1CN([C@@H](C)CO)C(=O)CCCn2cc(nn2)CO[C@H]1CN(C)C(=O)c1cc(-c2ccccc2)on1 | 1 | · | · | · | ·
O=C(Nc1nc(-c2ccccn2)cs1)c1ccc(-c2ccccc2F)o1 | 40* | · | · | · | 18
COc1ccc(C(=O)[C@H]2[C@H]3C(=O)N(c4ccc(OC(C)=O)cc4)C(=O)[C@H]3C3C=CC=NN32)cc1 (some centres undefined) | 13 | 3 | -111 | 13 | ·
Cc1onc(-c2c(Cl)cccc2Cl)c1C(=O)NC(=S)Nc1sc2c(c1C(N)=O)CCC(C)C2 (centres undefined) | 31* | -9 | -34 | -3 | 3
NC(=O)c1sc2nc(-c3ccccc3)ccc2c1N | 0 | -10 | 14 | 26 | ·
CC(=O)N1CCc2nc3ccccc3cc21 | 0 | · | · | · | ·
Cc1cc(C)nc(NS(=O)(=O)c2ccc(NC(=O)c3cc(-c4ccccc4)nc4ccccc34)cc2)n1 | 26 | 5 | -12 | 3 | ·
O=S(=O)(O)c1cc(O)c(N=Nc2ccc(O)cc2O)c2ccccc12 | 10 | · | · | · | ·
O=S(=O)(/N=C(/Nc1ccc(Cl)c(S(=O)(=O)Nc2ccccc2Cl)c1)c1ccc(F)cc1)c1ccccc1 | 41*! | -1 | 34 | -17 | 55*
COc1ccccc1N1CSC2=C(C#N)C(c3ccc(SC)cc3)CC(=O)N2C1 (centres undefined) | 35* | -3 | 92* | 33 | 39
CCCCN1C(=O)C(CC(=O)NCCCN(C)C)CC(C(=O)N(C)C)=C1C (centres undefined) | 5 | · | · | · | ·
O=[N+]([O-])c1cc(Cl)ccc1Sc1cccc2cccnc12 | -1 | -2 | -6 | -1 | ·
Cc1ccc(-c2c(C(=O)Nc3ccccc3C)c(C)[nH]c(=S)c2C#N)o1 | 31* | -21 | -30 | 13 | 3
CC(C)c1ccc2oc(-c3cc(N)ccc3O)nc2c1 | 0 | 5 | 11 | -12 | ·
Cc1ccc(-c2csc(C3=C(O)CN(NC(=O)c4ccc([N+](=O)[O-])cc4)C3=N)n2)cc1 | 30* | -6 | 42 | 43 | 7
Cc1ccc2nc(/C(C#N)=C/c3ccc(-c4cccc([N+](=O)[O-])c4)o3)[nH]c2c1 | 32* | -48 | 1 | 3 | 9
COc1ccc(C(C)(O)c2nc(-c3cccs3)cs2)cc1 (centres undefined) | -7 | · | · | · | ·
Cc1ccc(C2Cc3cc(O)c(O)cc3CN2)cc1 (centres undefined) | 1 | · | · | · | ·
CCc1nnc(NS(=O)(=O)c2ccc(NC(=S)NC(=O)/C=C/c3ccc(F)cc3)cc2)s1 | 31* | -2 | -2 | 4 | 51*
Cc1[nH]c2c(ccc3ccccc32)c1C1C(CCN)C1(C)C (centres undefined) | 33* | 3 | -2 | -6 | 1
O=C(COc1ccc(/C=N/NC(=O)c2ccccc2O)cc1)Nc1ccc([N+](=O)[O-])cc1 | 40* | -5 | -9 | 31 | -2
COc1ccc(NC(=O)CCNC(=O)C2CCN(S(=O)(=O)c3ccccc3)CC2)cc1OC | -9 | · | · | · | ·
COc1ccccc1N1CCN(c2ccc3c(c2)S(=O)(=O)c2cccc(C(=O)NCc4cccc(F)c4)c2C3=O)CC1 | 31* | · | · | · | 18
CN(C)/C=C/C(=O)c1cc(F)cc(C(F)(F)F)c1 | -2 | 11 | 39 | 8 | ·
COc1cc2nc(CN3CCN(S(=O)(=O)c4cc(C)ccc4C)CC3)[nH]c(=O)c2cc1OC | 4 | · | · | · | ·
O=C(c1cc2c(c(-c3cccc(-c4ccncc4)c3)n1)[C@@H](CCO)N(C(=O)c1ccc3c(c1)OCO3)C2)N1CCOCC1 | 1 | · | · | · | ·
CN(CCC#N)C(=O)COC(=O)c1c2c(nc3ccccc13)/C(=C/c1ccco1)CC2 | 50* | -7 | -32 | 53* | 58*

Source: PubChem BioAssay
